Measured values taken from the supplement of paper PMC13380429.

Test system: Vero E6 infected with SARS-CoV-2
Assay: inhibition of SARS-CoV-2 cytopathic effect; higher = more antiviral protection, active = above 15
Conditions: 48 h

Measured: inhibition of SARS-CoV-2 cytopathic effect

N[C@@H]1CN(c2c(F)cc3c(=O)c(C(=O)O)cn([C@@H]4C[C@@H]4F)c3c2Cl)CC12CC2 [sitafloxacin]
inactive: 1 nM -0.69% | 8.33 nM -3.2% | 100 nM -0.99% | 833.33 nM -1.2% | 10000 nM 5.19%

CC#C[C@@H](CC(=O)O)c1ccc(OCc2cccc(-c3ccc(C(F)(F)F)cc3)c2)cc1
inactive: 1 nM -0.29% | 8.33 nM 1.42% | 100 nM -0.33% | 833.33 nM 2.32% | 10000 nM 4.27%

O=P(O)(O)C(Cl)(Cl)P(=O)(O)O [clodronic-acid]
inactive: 1 nM 0.55% | 8.33 nM 0.27% | 100 nM 0.5% | 833.33 nM 2.21% | 10000 nM -1.06%
